# Source: PubChem BioAssay
# Records with an inconclusive call do not appear. Activity calls are given as the source filed them.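 Rule for the calls, unless noted: active = differentiation response of at least 50%, scaled between solvent and reference control, from cells with both markers; inactive = the rest.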
# Assays:
# [1] = rapamycin-like changes in RPL19A-GFP expression – cell-based, S. cerevisiae, multiplex flow cytometry, primary screen (AID 1862; in the data active = percent of DMSO control GFP below about 86%;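 note: lower values mimic rapamycin by blocking the RPL19A rise seen in DMSO cells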); details: S. cerevisiae RPL19A-GFP strain, flow cytometry fluorescence, 3 h; at 10 µM; stronger effect = lower value
# [2] = TOR pathway GLN3 branch reporter MEP2-GFP changes – S. cerevisiae, multiplex flow cytometry, primary screen (AID 1867;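 active = GFP response, as percent of the DMSO control, above the screen-wide mean plus 3 SD, about 139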;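 note: median GFP channel fluorescence of barcode-gated MEP2-GFP cells measured by flow cytometry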); details: S. cerevisiae MEP2-GFP strain, 3 h, at 10 µM, stronger effect = higher value, 100% means same as DMSO wells
# [3] = TOR pathway RTG branch CIT2 reporter changes – S. cerevisiae, GFP fusion, multiplex flow cytometry, primary screen (AID 1870;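 active = percent response above a set limit, the screen-wide mean plus 3 SD, cut at about 130% in these data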;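 note: barcoded CIT2-GFP strain pooled with four other GFP strains with rapamycin as positive control; median GFP fluorescence per well over plate mean of DMSO wells so 100% = DMSO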); details: S. cerevisiae CIT2-GFP expression, 3 h, at 10 µM, stronger effect = higher value
# [4] = TOR pathway LAP4-GFP level changes – S. cerevisiae, multiplex flow cytometry, primary screen (AID 1873;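 active = GFP signal, as percent of the solvent control, above the screen mean plus 3 SD, about 149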); details: S. cerevisiae LAP4-GFP expression, 3 h, at 10 µM, stronger effect = higher value
# [5] = yeast AGP1-GFP level changes, GLN3 branch – cell-based, multiplex flow cytometry, S. cerevisiae, primary screen (AID 1887;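 active = GFP signal above the screen-wide mean plus 3 SD, that is over about 124.5% of the solvent control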;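 note: AGP1-GFP fusion strain of S. cerevisiae within a five-strain barcoded multiplex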); details: 3 h, at 10 µM, stronger effect = higher value
# [6] = reduced mouse 2C T cell binding to pMHC/ICAM-1 vesicles – MLPCN validation set, flow cytometry, LFA-1/ICAM-1 modulator project, pilot screen (AID 2523;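 active = response below a set limit, under 55% cells CD8-positive and vesicle-bound, and CD8 cells' 90th-percentile brightness under 279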;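 for vesicle binding response: mean PE anti-B7-1 fluorescence of CD8+ cells relative to row control; 100% = QL9-loaded vesicles with DMSO vehicle in the same plate row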); details: 2C mouse CD8+ T cells, at 7 µM, stronger effect = lower value; double positive events: measured here: CD8+/vesicle+ event percentage
# [7] = molecular target: Integrin beta-1 (Homo sapiens) + Integrin alpha-4 (Homo sapiens) (UniProt P13612+P05556); assay: alpha4beta1 integrin LIBS antibody binding reduction – U937 cells, HUTS-21 mAb, flow cytometry, validation set, VLA-4 allosteric modulator project, pilot screen (AID 2674;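 active = inhibition above 50%, about 3 SD of the validation set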;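 note: antibody binding induced by the VLA-4 ligand LDV present at three times its Kd; 0% = LDV ligand with antibody and no compound and 100% = antibody without LDV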); details: HUTS-21 LIBS mAb binding, at 6.7 µM, stronger effect = higher value, binding induced by LDV ligand
# Sequence of Integrin beta-1 (Homo sapiens) + Integrin alpha-4 (Homo sapiens) (P05556 whole entry, looked up): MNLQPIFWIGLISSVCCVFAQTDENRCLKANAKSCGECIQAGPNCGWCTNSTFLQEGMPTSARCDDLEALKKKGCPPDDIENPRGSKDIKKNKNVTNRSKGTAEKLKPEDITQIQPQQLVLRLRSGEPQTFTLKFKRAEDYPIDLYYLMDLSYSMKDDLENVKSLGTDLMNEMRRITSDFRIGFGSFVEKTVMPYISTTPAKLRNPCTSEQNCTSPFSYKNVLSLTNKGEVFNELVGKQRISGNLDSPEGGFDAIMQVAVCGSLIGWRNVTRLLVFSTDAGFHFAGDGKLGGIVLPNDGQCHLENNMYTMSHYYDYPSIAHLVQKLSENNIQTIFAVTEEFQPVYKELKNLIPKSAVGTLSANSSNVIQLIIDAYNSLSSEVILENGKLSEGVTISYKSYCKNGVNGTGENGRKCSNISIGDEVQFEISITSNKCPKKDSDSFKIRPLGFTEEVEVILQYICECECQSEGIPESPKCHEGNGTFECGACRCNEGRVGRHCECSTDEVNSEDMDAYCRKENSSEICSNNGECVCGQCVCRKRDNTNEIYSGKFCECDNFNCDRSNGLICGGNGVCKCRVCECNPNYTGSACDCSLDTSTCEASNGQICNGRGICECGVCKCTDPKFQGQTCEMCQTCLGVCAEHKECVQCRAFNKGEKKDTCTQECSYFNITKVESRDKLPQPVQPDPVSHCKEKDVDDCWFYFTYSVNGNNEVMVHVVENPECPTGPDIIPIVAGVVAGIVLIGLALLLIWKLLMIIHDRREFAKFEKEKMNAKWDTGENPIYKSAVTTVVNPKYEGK
# Sequence of Integrin beta-1 (Homo sapiens) + Integrin alpha-4 (Homo sapiens) (P13612 whole entry, looked up): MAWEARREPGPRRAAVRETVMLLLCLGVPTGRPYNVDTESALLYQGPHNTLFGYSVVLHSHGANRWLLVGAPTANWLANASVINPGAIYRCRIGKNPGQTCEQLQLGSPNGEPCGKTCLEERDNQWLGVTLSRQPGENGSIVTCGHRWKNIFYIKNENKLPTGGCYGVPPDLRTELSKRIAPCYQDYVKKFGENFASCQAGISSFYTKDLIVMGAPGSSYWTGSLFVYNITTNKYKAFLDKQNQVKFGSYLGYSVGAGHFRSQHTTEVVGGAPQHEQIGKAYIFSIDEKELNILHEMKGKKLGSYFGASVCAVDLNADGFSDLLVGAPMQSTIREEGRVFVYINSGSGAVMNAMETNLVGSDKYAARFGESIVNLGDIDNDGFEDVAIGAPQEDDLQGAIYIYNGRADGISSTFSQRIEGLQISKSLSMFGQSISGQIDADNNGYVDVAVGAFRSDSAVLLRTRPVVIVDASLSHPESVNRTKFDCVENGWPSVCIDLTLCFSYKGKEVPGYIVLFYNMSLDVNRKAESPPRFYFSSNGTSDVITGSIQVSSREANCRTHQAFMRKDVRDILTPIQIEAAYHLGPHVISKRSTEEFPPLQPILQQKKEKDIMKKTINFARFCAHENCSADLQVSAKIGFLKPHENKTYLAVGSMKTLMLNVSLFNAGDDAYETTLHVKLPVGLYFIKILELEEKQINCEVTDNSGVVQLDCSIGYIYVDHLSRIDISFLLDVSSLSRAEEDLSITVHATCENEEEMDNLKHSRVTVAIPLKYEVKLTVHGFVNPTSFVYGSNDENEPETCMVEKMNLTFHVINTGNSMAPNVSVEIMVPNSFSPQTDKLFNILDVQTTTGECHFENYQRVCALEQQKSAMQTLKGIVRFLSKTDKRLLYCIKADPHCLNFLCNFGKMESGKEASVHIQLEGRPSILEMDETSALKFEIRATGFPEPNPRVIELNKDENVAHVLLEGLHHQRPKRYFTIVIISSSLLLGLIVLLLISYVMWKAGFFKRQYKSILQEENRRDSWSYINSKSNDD
# [8] = calorie-restriction mimetic ROS inhibitors, yeast – validation compound set, pilot screen (AID 2706;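 active = superoxide response below 65% of plate, a cut near 3 SD across the whole screen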;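 note: yeast exposed to compound for one week at 30 degrees C before staining; 100% = mean of all compound wells on the same plate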); details: S. cerevisiae aging, superoxide DHE fluorescence; at 10 µM; stronger effect = lower value
# [9] = molecular target: Beta-adrenergic receptor kinase 1 (Homo sapiens) (UniProt P25098); assay: GRK2 binders displacing RNA aptamer, biochemical, validation, human GRK2, bead flow cytometry (AID 488806;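 active = aptamer binding inhibition above 30%, about 3 SD of noise from non-fluorescent compounds; inactive = inhibition at or below 30%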); details: bead-bound GRK2, FAM-aptamer displacement, at 10 µM, stronger effect = higher value
# Sequence of Beta-adrenergic receptor kinase 1 (Homo sapiens) (P25098 whole entry, looked up): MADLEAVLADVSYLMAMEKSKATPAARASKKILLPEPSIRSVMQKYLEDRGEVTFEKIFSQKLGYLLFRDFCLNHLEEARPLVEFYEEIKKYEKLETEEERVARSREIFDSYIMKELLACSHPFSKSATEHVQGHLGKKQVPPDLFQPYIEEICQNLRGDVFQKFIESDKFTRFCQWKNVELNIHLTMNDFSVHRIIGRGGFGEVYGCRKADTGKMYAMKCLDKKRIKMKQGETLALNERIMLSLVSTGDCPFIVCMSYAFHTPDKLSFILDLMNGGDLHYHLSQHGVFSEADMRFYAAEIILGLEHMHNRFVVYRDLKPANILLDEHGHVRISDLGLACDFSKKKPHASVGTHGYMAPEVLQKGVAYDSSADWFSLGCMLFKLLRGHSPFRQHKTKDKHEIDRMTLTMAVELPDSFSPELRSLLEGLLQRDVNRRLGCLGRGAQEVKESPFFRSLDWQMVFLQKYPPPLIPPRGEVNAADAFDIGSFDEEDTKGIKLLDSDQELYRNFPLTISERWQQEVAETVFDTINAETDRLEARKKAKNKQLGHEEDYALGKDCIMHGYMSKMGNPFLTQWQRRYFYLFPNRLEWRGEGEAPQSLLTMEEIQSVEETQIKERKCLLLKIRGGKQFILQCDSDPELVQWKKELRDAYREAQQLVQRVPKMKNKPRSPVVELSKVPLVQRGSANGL
# [10] = molecular target: Beta-2 adrenergic receptor (Homo sapiens) (UniProt P07550); assay: agonist-induced loss of surface beta2AR – cell-based, FAP fluorogen, flow cytometry, validation set, pilot screen (AID 504459;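 active = percent response above 42, roughly 3 SD of non-fluorescent test compounds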;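 note: agonist-driven loss of surface beta2AR via internalization measured by FAP dye flow cytometry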); details: Am2.2-beta2AR cells, at 10 µM, stronger effect = higher value
# Sequence of Beta-2 adrenergic receptor (Homo sapiens) (P07550 whole entry, looked up): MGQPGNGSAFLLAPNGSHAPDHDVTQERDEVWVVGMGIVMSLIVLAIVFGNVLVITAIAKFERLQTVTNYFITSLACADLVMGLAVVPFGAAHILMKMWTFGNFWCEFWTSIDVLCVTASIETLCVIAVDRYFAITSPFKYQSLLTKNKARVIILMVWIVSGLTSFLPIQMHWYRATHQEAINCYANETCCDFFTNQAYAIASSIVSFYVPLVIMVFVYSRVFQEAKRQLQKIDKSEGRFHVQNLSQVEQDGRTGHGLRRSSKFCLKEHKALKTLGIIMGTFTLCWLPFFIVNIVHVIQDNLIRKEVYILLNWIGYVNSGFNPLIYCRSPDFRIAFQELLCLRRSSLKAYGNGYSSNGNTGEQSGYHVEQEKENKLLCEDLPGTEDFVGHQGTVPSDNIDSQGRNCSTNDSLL
# [11] = molecular target: AP-2 complex subunit beta (Homo sapiens) (UniProt P63010); assay: beta-arrestin/AP2 interaction blockers – biochemical, validation set, GST-AP2 beads, flow cytometry, pilot screen (AID 504541;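 active = inhibition above 54%, about 3 SD of non-fluorescent compounds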;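 note: AP2 carries R879A mutation and is captured from E. coli lysate; bead-bound FITC arrestin peptide fluorescence measuring arrestin peptide binding to AP2; 0% = DMSO wells and 100% = excess unlabeled arrestin peptide control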); details: FITC arrestin peptide, at 10 µM, stronger effect = higher value, AP2 beta2 appendage fragment, R879A mutant
# Sequence of AP-2 complex subunit beta (Homo sapiens) (P63010 whole entry, looked up, the tested form may be a part, one chain of several): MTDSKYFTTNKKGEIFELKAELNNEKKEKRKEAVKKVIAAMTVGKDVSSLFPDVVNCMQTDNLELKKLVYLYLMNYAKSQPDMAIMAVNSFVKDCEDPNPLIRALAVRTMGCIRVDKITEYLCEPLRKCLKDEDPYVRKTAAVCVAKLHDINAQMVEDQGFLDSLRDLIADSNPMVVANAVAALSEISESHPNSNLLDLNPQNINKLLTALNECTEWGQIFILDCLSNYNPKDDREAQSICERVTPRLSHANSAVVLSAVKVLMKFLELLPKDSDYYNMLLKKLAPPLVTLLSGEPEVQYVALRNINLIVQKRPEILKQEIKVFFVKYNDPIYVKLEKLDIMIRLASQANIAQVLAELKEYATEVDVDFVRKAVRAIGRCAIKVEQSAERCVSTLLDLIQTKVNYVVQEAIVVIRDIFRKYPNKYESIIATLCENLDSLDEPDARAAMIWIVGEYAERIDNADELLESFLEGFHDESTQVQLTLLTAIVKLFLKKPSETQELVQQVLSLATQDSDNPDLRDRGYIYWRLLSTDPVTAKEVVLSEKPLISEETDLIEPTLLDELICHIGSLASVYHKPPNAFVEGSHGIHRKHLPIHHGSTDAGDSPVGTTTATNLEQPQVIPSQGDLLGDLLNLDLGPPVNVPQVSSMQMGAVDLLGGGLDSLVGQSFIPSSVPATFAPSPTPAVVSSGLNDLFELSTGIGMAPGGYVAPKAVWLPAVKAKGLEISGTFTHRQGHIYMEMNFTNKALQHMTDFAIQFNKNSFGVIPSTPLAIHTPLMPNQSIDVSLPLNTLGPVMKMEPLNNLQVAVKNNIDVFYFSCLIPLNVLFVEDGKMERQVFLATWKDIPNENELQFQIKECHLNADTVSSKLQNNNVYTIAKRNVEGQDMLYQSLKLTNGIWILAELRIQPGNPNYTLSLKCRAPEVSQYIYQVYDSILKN
# [12] = cytosolic pH regulators acting via V-ATPase – S. cerevisiae, pHLuorin, HTS validation (AID 504600; in the data active = response above about 15%;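 note: plate controls were DMSO for no effect and reference compound for full effect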); details: V-ATPase proton transport, at 10 µM, stronger effect = higher value
# [13] = system: anti-desmoglein-3 scFv antibody binding to human DSG3; assay: blockers of pathogenic pemphigus antibody–desmoglein-3 binding – biochemical, validation compound set, bead-based, flow cytometry, pilot screen (AID 588368;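 active = binding below the plate cutoff, the plate median minus 3 SD, with a reading above zero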;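 note: signal is the median channel fluorescence of bead-bound GFP antibody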); details: Protein G beads, DSG3-Fc, scFv-GFP binding, at 10 µM, stronger effect = lower value
# [14] = Nile Red efflux blockade in pump-expressing yeast – validation compound set, multiplex, phenotypic, pilot screen (AID 588506;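 active = efflux inhibition above 0.42, the validation set average plus 4 SD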;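 note: Nile Red retained in cells so higher fluorescence means more efflux inhibition; 0 = negative control wells and 1 = enniatin B 25 µM full block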); details: S. cerevisiae pump-expressing triplex, Nile Red efflux flow cytometry; at 10 µM; stronger effect = higher value; the pumps come from Candida albicans
# [15] = molecular target: ATP-binding cassette sub-family B member 6 (Homo sapiens) (UniProt Q9NP58); assay: blockers of ABCB6-driven porphyrin uptake – K562-ABCB6 cells, flow cytometry, validation set, pilot screen (AID 588550;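 active = inhibition above the screen-wide mean plus 3 SD, about 51%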;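 note: 0% = DMSO wells and 100% = benzethonium chloride 70 µM positive control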); details: K562-ABCB6 porphyrin accumulation, 1 h, at 10 µM, stronger effect = higher value
# Sequence of ATP-binding cassette sub-family B member 6 (Homo sapiens) (Q9NP58 whole entry, looked up): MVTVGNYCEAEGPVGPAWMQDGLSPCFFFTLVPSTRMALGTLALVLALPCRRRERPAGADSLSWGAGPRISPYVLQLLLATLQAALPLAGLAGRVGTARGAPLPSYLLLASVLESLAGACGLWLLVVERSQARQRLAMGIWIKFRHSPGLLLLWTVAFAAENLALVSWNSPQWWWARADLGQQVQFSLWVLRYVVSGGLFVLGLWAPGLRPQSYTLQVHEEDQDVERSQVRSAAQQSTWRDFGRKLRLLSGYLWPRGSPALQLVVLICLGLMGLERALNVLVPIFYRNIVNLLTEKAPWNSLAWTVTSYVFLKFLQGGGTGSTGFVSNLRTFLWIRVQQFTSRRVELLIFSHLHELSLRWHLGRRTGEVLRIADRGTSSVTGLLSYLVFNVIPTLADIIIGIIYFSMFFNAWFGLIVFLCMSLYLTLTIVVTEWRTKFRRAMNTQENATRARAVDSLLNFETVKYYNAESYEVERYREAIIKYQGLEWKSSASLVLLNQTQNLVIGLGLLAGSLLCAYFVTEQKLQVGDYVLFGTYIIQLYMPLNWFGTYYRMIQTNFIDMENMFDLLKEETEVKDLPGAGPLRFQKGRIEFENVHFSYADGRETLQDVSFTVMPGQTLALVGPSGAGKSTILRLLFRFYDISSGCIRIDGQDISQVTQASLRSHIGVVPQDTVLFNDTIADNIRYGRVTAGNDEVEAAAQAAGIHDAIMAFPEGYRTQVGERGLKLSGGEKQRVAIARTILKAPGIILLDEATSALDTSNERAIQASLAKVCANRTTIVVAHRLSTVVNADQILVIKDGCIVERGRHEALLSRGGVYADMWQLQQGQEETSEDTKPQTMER
# [16] = AML differentiation inducers, ER-HoxA9 marrow cells – cell-based, GFP/MAC1 double positive, flow cytometry, validation set, primary screen (AID 588685); details: stronger effect = higher value, normalized: vehicle 0, fulvestrant 100;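 note: compound exposure lasts four days before antibody staining and flow analysis; 0% = DMSO wells and 100% = 5 µM fulvestrant positive control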
SMILES,percent of DMSO control GFP [1],GFP response vs DMSO [2],percent response of DMSO control [3],GFP response vs DMSO [4],"GFP response, % of DMSO [5]",double positive events [6] [%],vesicle binding response [6],inhibition [7],superoxide response (% of plate) [8],aptamer binding inhibition [9],response [10],inhibition [11],response [12],binding (% of control) [13],efflux inhibition (fraction of control) [14],inhibition [15],differentiation response [16]
CC(C)CCn1c(N2CCc3ccccc3C2)nc2c1c(=O)[nH]c(=O)n2C,92.6% (inactive),128% (inactive),108% (inactive),83.1% (inactive),83.3% (inactive),54.4,184% (inactive),-6.15% (inactive),98% (inactive),-2% (inactive),-18.6% (inactive),2.58% (inactive),2.15% (inactive),104% (inactive),-0.24 (inactive),12% (inactive),-4.91% (inactive)
CN(C)[C@@H]1C(=O)C(C(=O)NCN2CCCC2)=C(O)[C@@]2(O)C(=O)C3=C(O)c4c(O)cccc4[C@@](C)(O)C3CC12 (stereo partly specified),103% (inactive),119% (inactive),112% (inactive),95.7% (inactive),93.3% (inactive),59,145% (inactive),-45.9% (inactive),107% (inactive),92% (active),12.3% (inactive),94.1% (active),-6.79% (inactive),30.6% (active),-0.06 (inactive),8% (inactive),19.6% (inactive)
COC(=O)[C@@H](N)CS,102% (inactive),102% (inactive),98.2% (inactive),95.1% (inactive),103% (inactive),60.5,61.8% (inactive),-3.18% (inactive),101% (inactive),8% (inactive),15.2% (inactive),-20.1% (inactive),0.91% (inactive),95.6% (inactive),0.2 (inactive),4% (inactive),-3.4% (inactive)
CN(C)[C@@H]1C(=O)C(C(N)=O)=C(O)[C@@]2(O)C(=O)C3=C(O)c4c(O)ccc(Cl)c4[C@@H](O)[C@H]3C[C@@H]12,104% (inactive),105% (inactive),98.3% (inactive),104% (inactive),109% (inactive),59.2,122% (inactive),-7.93% (inactive),96% (inactive),10% (inactive),-15.7% (inactive),10.7% (inactive),-7.23% (inactive),101% (inactive),-0.17 (inactive),-10% (inactive),8.8% (inactive)
COc1ccc(N2C(=O)[C@@H]3[C@H](C2=O)[C@H]2c4ccccc4C=CN2[C@@H]3C(C)=O)cc1,101% (inactive),104% (inactive),96.5% (inactive),112% (inactive),96.8% (inactive),64.6,176% (inactive),-27.9% (inactive),98.7% (inactive),2% (inactive),-19.3% (inactive),-12.3% (inactive),-3.65% (inactive),107% (inactive),-0.26 (inactive),-6% (inactive),-3.11% (inactive)
CCc1cc(=O)oc2cc3occ(-c4ccc(OC)c(F)c4)c3cc12,96.8% (inactive),116% (inactive),111% (inactive),93% (inactive),87.7% (inactive),60.2,260% (inactive),16.2% (inactive),88% (inactive),-1% (inactive),25.5% (inactive),6.17% (inactive),0.45% (inactive),107% (inactive),0.63 (active),15% (inactive),10.6% (inactive)
CN(C)CCCN1c2ccccc2CCc2ccccc21,99% (inactive),103% (inactive),101% (inactive),90.7% (inactive),95.3% (inactive),65.8,1060% (inactive),12% (inactive),89.3% (inactive),-2% (inactive),2.45% (inactive),4.55% (inactive),-0.62% (inactive),99.7% (inactive),-0.2 (inactive),3% (inactive),6.11% (inactive)
CN1C(=O)NC(c2ccc(O)cc2)C2=C1CN(c1cccc3ccccc13)C2=O (stereo unspecified),102% (inactive),107% (inactive),106% (inactive),94% (inactive),100% (inactive),64,229% (inactive),-1.49% (inactive),94.5% (inactive),0% (inactive),-19.6% (inactive),3.73% (inactive),-0.13% (inactive),99.8% (inactive),-0.23 (inactive),-6% (inactive),7.09% (inactive)
CCOC(=O)C1NN=C(C(=O)c2ccccc2)C1c1ccc(Cl)cc1 (stereo unspecified),98.3% (inactive),96.6% (inactive),91.3% (inactive),93.7% (inactive),88.8% (inactive),58.1,192% (inactive),9.63% (inactive),106% (inactive),3% (inactive),3.04% (inactive),-2.22% (inactive),-0.54% (inactive),99% (inactive),-0.005 (inactive),9% (inactive),-6.03% (inactive)
COc1cc(C(=O)Nc2ccc(N(C)C)cc2)c([N+](=O)[O-])cc1OC,100% (inactive),104% (inactive),101% (inactive),104% (inactive),98.6% (inactive),63.5,224% (inactive),-3.57% (inactive),101% (inactive),4% (inactive),-1.8% (inactive),2.96% (inactive),0.28% (inactive),93.2% (inactive),-0.2 (inactive),7% (inactive),4.15% (inactive)
CCc1cc(=O)oc2cc(OCc3nn[nH]n3)ccc12,102% (inactive),100% (inactive),96.6% (inactive),96% (inactive),100% (inactive),65.5,174% (inactive),-10.8% (inactive),106% (inactive),5% (inactive),-3.63% (inactive),9.23% (inactive),-0.49% (inactive),103% (inactive),0.02 (inactive),14% (inactive),0.24% (inactive)
O=c1[nH]cnc2[nH]ncc12,103% (inactive),103% (inactive),96.5% (inactive),90.4% (inactive),95% (inactive),55.6,154% (inactive),15% (inactive),98% (inactive),0% (inactive),-2.08% (inactive),2.53% (inactive),-1.12% (inactive),103% (inactive),0.005 (inactive),-64% (inactive),7.13% (inactive)
COc1ccc(OC)c(NC2=C(Cl)C(=O)N(Cc3ccccc3)C2=O)c1,104% (inactive),105% (inactive),103% (inactive),103% (inactive),99.8% (inactive),59.3,98% (inactive),4.27% (inactive),99.4% (inactive),0% (inactive),3% (inactive),5.66% (inactive),2.16% (inactive),107% (inactive),-0.075 (inactive),0% (inactive),-11.9% (inactive)
COc1ccc(S(=O)(=O)NCc2ccco2)c2ccccc12,100% (inactive),104% (inactive),88.2% (inactive),114% (inactive),87% (inactive),62.3,175% (inactive),7.76% (inactive),89.3% (inactive),3% (inactive),-3.81% (inactive),-4.99% (inactive),1.41% (inactive),96.3% (inactive),-0.13 (inactive),7% (inactive),2.4% (inactive)
c1ccc(Nc2ccccn2)nc1,98.6% (inactive),105% (inactive),88.2% (inactive),115% (inactive),100% (inactive),59.3,190% (inactive),-3.16% (inactive),97.5% (inactive),3% (inactive),-8.84% (inactive),-0.14% (inactive),-2.96% (inactive),103% (inactive),0.26 (inactive),4% (inactive),7.2% (inactive)
COc1ccc(-c2nc(NC(C)=O)sc2-c2ccc(OC)cc2)cc1,104% (inactive),101% (inactive),99.7% (inactive),92.6% (inactive),90.9% (inactive),65.9,232% (inactive),-2.43% (inactive),104% (inactive),2% (inactive),-22.1% (inactive),-11.5% (inactive),0.09% (inactive),102% (inactive),-0.29 (inactive),0% (inactive),14.4% (inactive)
Cc1cc(NS(=O)(=O)c2ccc(N)cc2)no1,103% (inactive),98.7% (inactive),107% (inactive),102% (inactive),113% (inactive),63.3,121% (inactive),15% (inactive),99.6% (inactive),-1% (inactive),5.64% (inactive),-2.38% (inactive),-1.68% (inactive),99.2% (inactive),-0.16 (inactive),4% (inactive),-11.9% (inactive)
COc1ccc(OC)c(C(=O)c2coc3ccc(O)cc23)c1,98.7% (inactive),109% (inactive),94.4% (inactive),146% (inactive),109% (inactive),63.7,192% (inactive),-2.82% (inactive),88.2% (inactive),2% (inactive),-29.6% (inactive),-14.6% (inactive),4.67% (inactive),103% (inactive),-0.04 (inactive),0% (inactive),0.92% (inactive)
